# From PubChem BioAssay (Tox21)
# Results filed as inconclusive are left out. A number with no mark means an inactive call. Active and inactive are the calls of the source. Unless noted, the call rests on the fitted dose curve; in most records, active means well fitted cell-killing curve with a large enough effect in the repeat runs; inconclusive means weak or mixed curves, or effect the other way; inactive means no such curve, though single readings can be large or run the other way.
# Molecular target: Progesterone receptor (Homo sapiens) (UniProt P06401)
# Sequence (P06401 whole entry, looked up): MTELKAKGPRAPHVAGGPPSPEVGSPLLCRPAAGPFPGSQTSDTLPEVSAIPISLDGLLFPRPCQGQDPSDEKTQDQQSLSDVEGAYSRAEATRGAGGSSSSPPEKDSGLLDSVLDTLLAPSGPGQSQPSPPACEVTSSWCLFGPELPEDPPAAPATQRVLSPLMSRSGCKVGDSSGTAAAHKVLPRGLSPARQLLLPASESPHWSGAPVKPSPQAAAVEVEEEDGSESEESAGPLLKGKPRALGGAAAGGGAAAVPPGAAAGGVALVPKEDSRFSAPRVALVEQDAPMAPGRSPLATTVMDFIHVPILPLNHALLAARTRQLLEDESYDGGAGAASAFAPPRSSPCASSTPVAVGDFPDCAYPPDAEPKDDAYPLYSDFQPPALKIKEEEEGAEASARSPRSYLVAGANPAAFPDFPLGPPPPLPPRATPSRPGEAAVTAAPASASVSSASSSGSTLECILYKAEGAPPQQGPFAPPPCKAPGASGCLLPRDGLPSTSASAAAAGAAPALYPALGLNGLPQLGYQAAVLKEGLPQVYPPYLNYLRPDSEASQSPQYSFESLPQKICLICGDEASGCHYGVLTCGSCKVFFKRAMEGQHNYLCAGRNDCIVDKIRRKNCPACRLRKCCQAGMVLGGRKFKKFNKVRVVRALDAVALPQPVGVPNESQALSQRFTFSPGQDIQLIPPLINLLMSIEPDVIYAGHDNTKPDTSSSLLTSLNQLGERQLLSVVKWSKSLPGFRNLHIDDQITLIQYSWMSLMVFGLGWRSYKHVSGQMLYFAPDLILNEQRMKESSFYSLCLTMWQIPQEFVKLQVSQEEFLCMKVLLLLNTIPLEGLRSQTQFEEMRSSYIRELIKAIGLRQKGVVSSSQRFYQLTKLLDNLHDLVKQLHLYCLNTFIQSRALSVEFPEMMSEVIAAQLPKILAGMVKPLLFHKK
# Assay: qHTS assay to identify small molecule antagonists of the progesterone receptor (PR) signaling pathway (AID 1346795; active means well fitted inhibition curve with a large enough effect in the signal ratio in the repeat runs, not every such curve was filed as active; the % refers to the signal ratio; further: potency means the concentration at half of the fitted maximal effect)
# Details: PR-UAS-bla HEK293T, beta-lactamase FRET ratio, 16 h; series mostly up to 92.4 µM; activity change, negative = inhibition: at the top concentration
# Outline: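 Antagonist mode: compounds tested against 1 nM (final) promegestone stimulation in HEK293T cells expressing PR-UAS-bla reporter, 16 hr at 37C, 5% CO2; beta-lactamase activity detected via B/G FRET substrate after 2 hr at room temperature.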
# On the % scale 0 is the no-effect control and ±100 the full control effect.
Compound,"activity change, negative = inhibition",Potency
CCCCCCCCCCCCCC(=O)OCC,-5.05%,–
CC/C=C\CCCCCCCCCCOC(C)=O,10.9%,–
CN(C)CCC[C@@]1(c2ccc(F)cc2)OCc2cc(C#N)ccc21,-12.2% [at 42.5 µM],–
CC(C)(O)CCCC1=CCC(C=O)CC1 (configuration not stated),5.38%,–
CC(O)C(CO)C(C)O (configuration not stated),0.656%,–
Nc1cc(S(=O)(=O)O)ccc1O,2.02%,–
CCCCC(CC)COC(=O)CC#N (configuration not stated),6.72%,–
CC(=O)c1ccc2ccc3ccccc3c2c1,–,9.63 µM (active)
C=CCCCCCCCCCCCCCC,7.49% [at 18.9 µM],–
N#CC1(N)CCCCC1,-0.197%,–
CCCC(=O)OC,12.9%,–
CC(CC(=O)Cl)CC(C)(C)C (configuration not stated),1.99%,–
CCC(C)SSC(C)CC (configuration not stated),14.4%,–

# System: not listed separately
# Assay: qHTS assay to identify small molecule antagonists of the progesterone receptor (PR) signaling pathway - cell viability counter screen (AID 1346798); further: nearly all actives have a fitted effect of over 50% in size
# Details: PR-UAS-bla HEK293T viability, CellTiter-Glo luminescence, 16 h; series mostly up to 92.4 µM; activity change, negative = cytotoxicity: at the top concentration
# Outline: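 Counter screen for cytotoxicity: viability of PR-UAS-bla HEK293T cells was measured with CellTiter-Glo luminescence following 16 hr compound exposure in the presence of R5020.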
row,Compound,"activity change, negative = cytotoxicity"
1,C[C@]12C=CC(=O)C=C1[C@@H](F)C[C@@H]1[C@@H]2[C@@H](O)C[C@@]2(C)[C@H]1CC[C@]2(O)C(=O)CO,-1.94% [at 42.5 µM]
2,CCCCCCCCCCCCCC(=O)OCC,-3.57%
3,CCCCCCCCCCCCCCCCN(C)C,-0.0264% [at 8.39 µM]
4,CC/C=C\CCCCCCCCCCOC(C)=O,4.72%
5,N=C(N)S(=O)O,-7.57%
6,CCCCOCCCC,-2.42%
7,COc1ccccc1N1CCN(CC(O)COc2cc(OC)c(OC)c(OC)c2)CC1 (configuration not stated),1.45% [at 42.5 µM]
8,COCc1nnc(-c2ccc[n+]([O-])c2)n1-c1c(Cl)c(Cl)cc2[nH]c(=O)c(=O)[nH]c12,1.25%
9,CC1(C)S[C@@H]2[C@H](NC(=O)Cc3ccccc3)C(=O)N2[C@H]1C(=O)O (tested in a mixture with another compound),-5.52% [at 42.5 µM]
10,Cc1ccc(Br)cc1,-10.7%
11,Nc1cc(S(=O)(=O)O)ccc1O,-0.324%
12,COc1cc(S(N)(=O)=O)cc(C(=O)O)c1OC,0.556% [at 42.5 µM]
13,CCN1CCN(C(=O)N[C@@H](C(=O)N[C@@H]2C(=O)N3C(C(=O)O)=C(CSc4nnnn4C)CS[C@H]23)c2ccc(O)cc2)C(=O)C1=O,0.435% [at 42.5 µM]
14,CN(C)CCc1c[nH]c2ccc(C[C@H]3COC(=O)N3)cc12,5.1% [at 42.5 µM]
15,C=CCCCCCCCCCCCCCC,6.76% [at 18.9 µM]
16,COC(=O)c1ccc(C(=O)O)cc1,-3.7%
17,CCCCCCCCCCCCCCBr,2.01%
18,CC(C)C[P+](C)(CC(C)C)CC(C)C,-0.332%
19,O=C(O)/C=C(\CC(=O)O)C(=O)O,1.61% [at 42.5 µM]
20,CCC(C)c1nccnc1OC (configuration not stated),18.4%
21,N#CC1(N)CCCCC1,0.666%
22,Cc1ccc(OC(=O)CC(C)C)cc1,-6.77%
23,CCCC(=O)OC,2.05%
24,CCC(C)SSC(C)CC (configuration not stated),-7.84%
